The nature of test [1]: Nuclear factor erythroid 2-related factor 2/antioxidant responsive element (Nrf2/ARE) small molecule agonists: qHTS cell viability counter screen in human keratinocytes (AID 1919968; active = well fitted curve in the direction sought with a large enough effect in the repeat runs; an effect the other way counts as inactive or inconclusive; also: nearly all actives have a fitted effect of over 55% in size; also: potency is read from the fitted curve at half-maximal effect). In a few lines:
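After a 5 h attachment period, ARE-reporter keratinocytes were dosed with compounds in DMSO and then cultured 23 h at 37 C. Cell viability came from CellTiter-Fluor signal read after a further 1 h.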
On the technique in general: Quantitative high-throughput screening tests each substance at several concentrations.

Test [2] can be described thus: Nuclear factor erythroid 2-related factor 2/antioxidant responsive element (Nrf2/ARE) small molecule agonists: luciferase reporter gene qHTS assay in human keratinocytes (AID 1919969). Also: nearly all actives have a fitted effect of over 35% in size. Also: potency is read from the fitted curve at half-maximal effect.
For test [3], the target named is Gonadotropin-releasing hormone receptor (Homo sapiens) (UniProt P30968). Put plainly: Human gonadotropin-releasing hormone receptor (GnRHR) small molecule agonists, calcium flux assay in GnRHR-HEK293 cells (AID 1920063). Also: nearly all actives have a fitted effect of over 35% in size. In a few lines: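 We seeded human GnRHR-expressing HEK293 cells for 18 hours, loaded them with calcium dye for an hour at 37 C, added test compounds, and recorded fluorescence intensity kinetically for three minutes.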
Chain of Gonadotropin-releasing hormone receptor (Homo sapiens) (P30968 whole entry, looked up): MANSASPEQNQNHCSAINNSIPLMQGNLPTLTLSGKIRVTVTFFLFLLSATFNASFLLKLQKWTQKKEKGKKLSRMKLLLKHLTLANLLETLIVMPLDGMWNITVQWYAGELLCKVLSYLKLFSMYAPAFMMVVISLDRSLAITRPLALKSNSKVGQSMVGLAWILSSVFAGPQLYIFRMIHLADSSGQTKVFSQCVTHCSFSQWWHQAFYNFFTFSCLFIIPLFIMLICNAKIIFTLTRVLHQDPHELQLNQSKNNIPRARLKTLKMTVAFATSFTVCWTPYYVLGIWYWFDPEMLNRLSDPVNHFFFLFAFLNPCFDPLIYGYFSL

The target in test [4] is KiSS-1 receptor (Homo sapiens) (UniProt Q969F8). Put plainly: Human kisspeptin (KISS1R) small molecule agonists, calcium flux assay in KISS1R-HEK293 cells (AID 1920064; active = well fitted curve in the direction sought with a large enough effect in the repeat runs; an effect the other way counts as inactive or inconclusive). The procedure, abridged: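 Kinetic calcium assay, 1 s sampling over 3 min at Ex/Em 480/540, in HEK293 cells engineered with human KISS1R; compounds delivered in DMSO after 1 h dye loading.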
Chain of KiSS-1 receptor (Homo sapiens) (Q969F8 whole entry, looked up): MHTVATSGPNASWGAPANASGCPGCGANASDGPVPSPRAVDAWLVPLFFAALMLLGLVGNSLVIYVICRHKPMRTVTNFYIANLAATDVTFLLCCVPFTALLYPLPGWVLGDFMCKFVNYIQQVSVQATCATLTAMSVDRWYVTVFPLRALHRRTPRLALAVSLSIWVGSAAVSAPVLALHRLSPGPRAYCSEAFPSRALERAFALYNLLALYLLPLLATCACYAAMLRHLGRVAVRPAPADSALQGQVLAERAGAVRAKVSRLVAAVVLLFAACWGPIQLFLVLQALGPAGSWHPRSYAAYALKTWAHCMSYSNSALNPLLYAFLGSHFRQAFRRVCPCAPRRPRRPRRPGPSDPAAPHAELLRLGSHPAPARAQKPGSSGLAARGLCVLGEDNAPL
On the technique in general: A change in cytosolic calcium serves as a functional read-out for many receptors and channels.

Test [5] is described as follows: G protein-coupled receptor (GPCR) small molecule agonists, calcium flux assay: HEK293 wild type cell line counter screen (AID 1920065). In a few lines:
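Calcium-sensitive dye, loaded 1 h at 37 C into cells cultured 18 h, reports compound-evoked calcium release as fluorescence (Ex/Em 480/540), measured over 3 min. Agonist mode; 15-point titrations, triplicate.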

The nature of test [6]: p53 small molecule agonists, cell-based qHTS assay with human liver microsomes (AID 1963577). The procedure, abridged: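 p53RE-bla cells, 4,000/well, compound added after 5 h, with human liver microsomes 0.5 mg/mL and NADPH 0.5 mg/mL final; 16 h at 37 C, then LiveBLAzer 2 h RT, fluorescence.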
Test [7] in a line: p53 small molecule agonists, cell-based qHTS assay with rat liver microsomes (AID 1963578). In a few lines:
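p53RE-bla cells, 4,000/well, pre-incubated 5 h, then given compounds plus rat liver microsomes (0.5 mg/mL final) and NADPH (0.5 mg/mL final). Incubation 16 h at 37 C; beta-lactamase reporter read by LiveBLAzer fluorescence after 2 h at room temperature.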

Test [8] can be described thus: p53 small molecule agonists, cell-based qHTS assay with rat liver microsomes: qHTS cell viability counter screen (AID 1963580). Also: nearly all actives have a fitted effect of over 45% in size. Also: potency is read from the fitted curve at half-maximal effect. In a few lines:
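p53RE-bla HCT-116 cells were exposed 16 h at 37 C to compounds with rat liver microsomes (0.5 mg/mL) and NADPH (0.5 mg/mL). Viability was measured in the same wells as ATP content by CellTiter-Glo luminescence.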

Test [9] is described as follows: p53 small molecule agonists, cell-based qHTS assay: qHTS cell viability counter screen (AID 1963581). Also: nearly all actives have a fitted effect of over 45% in size. Also: potency is read from the fitted curve at half-maximal effect. In a few lines: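 Following 5 h attachment, HCT-116 p53RE-bla cells took up compound for 16 h at 37 C; the reporter was read with B/G FRET substrate (2 h RT), and viability then via CellTiter-Glo ATP luminescence.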
Test [10] in a line: p53 small molecule agonists, cell-based qHTS assay (AID 1963582; active = well fitted activation curve with a large enough effect in the signal ratio in the repeat runs, not every such curve was filed as active; the % refers to the signal ratio). In a few lines:
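In this cell-based concentration-response screen, a p53 response element drives beta-lactamase; cells received DMSO-borne compounds after 5 h culture and were incubated a further 16 h before FRET substrate development.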

Test [11] addresses 5-hydroxytryptamine receptor 2A (Homo sapiens) (UniProt P28223). In words: 5-hydroxytryptamine receptor 2A (HTR2A) small molecule agonists, cell-based qHTS assay (AID 1963587). Also: nearly all actives have a fitted effect of over 30% in size. The procedure, abridged: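 CHO cells stably expressing human HTR2A, plated 18 h, loaded with calcium dye 1 h at 37 C. Agonist mode: compounds added and intracellular calcium fluorescence recorded kinetically for 2 min at 1 sec intervals.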

Test [12] deals with Muscarinic acetylcholine receptor M1 (Homo sapiens) (UniProt P11229). In words: Cholinergic receptor muscarinic 1 (CHRM1) small molecule antagonists, cell-based qHTS assay (AID 1963588). Also: nearly all actives have a fitted effect of over 40% in size. In a few lines: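 CHRM1-CHO calcium-flux assay, antagonist mode. Cells were seeded 18 h, dye-loaded 1 h at 37 C and given compound for 5 min at RT, then acetylcholine was added at 50nM. FDSS fluorescence was read 3 min; 15 concentrations, three runs.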
Chain of Muscarinic acetylcholine receptor M1 (Homo sapiens) (P11229 whole entry, looked up): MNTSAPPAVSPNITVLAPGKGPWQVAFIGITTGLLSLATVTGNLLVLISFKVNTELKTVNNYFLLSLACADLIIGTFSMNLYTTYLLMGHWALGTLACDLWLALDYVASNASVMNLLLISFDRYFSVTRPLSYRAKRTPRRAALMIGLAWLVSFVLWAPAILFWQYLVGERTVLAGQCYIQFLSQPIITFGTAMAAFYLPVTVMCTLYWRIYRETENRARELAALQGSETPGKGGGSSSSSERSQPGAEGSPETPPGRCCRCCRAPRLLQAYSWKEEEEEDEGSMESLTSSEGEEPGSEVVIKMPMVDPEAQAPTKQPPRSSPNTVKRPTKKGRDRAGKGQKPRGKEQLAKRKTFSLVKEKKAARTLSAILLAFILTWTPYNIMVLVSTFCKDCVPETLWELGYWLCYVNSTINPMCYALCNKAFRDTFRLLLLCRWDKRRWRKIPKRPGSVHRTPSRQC

The target is the same in test [13]. In words: Cholinergic receptor muscarinic 1 (CHRM1) small molecule agonists, cell-based qHTS assay (AID 1963589). Also: nearly all actives have a fitted effect of over 35% in size. In a few lines: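 Measures agonist-induced intracellular calcium rise. Stable human CHRM1 CHO line, 1 h dye load at 37 C, compounds from DMSO, kinetic fluorescence read.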
Test [14] deals with Beta-2 adrenergic receptor (Homo sapiens) (UniProt P07550). Put plainly: Adrenergic beta2 receptor (ADRB2) small molecule antagonists, cell-based qHTS assay (AID 1963592). Also: series mostly up to about 92 µM; nearly all actives have a fitted effect of over 50% in size. The procedure, abridged: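 Cells (CHO, stable ADRB2 overexpression) incubated 18-20hr at 37C; compounds added from DMSO; agonist mix (1nM isoproterenol, 100uM IBMX, 25uM Ro-20-1724) added; 0.5hr RT; d2-cAMP and anti-cAMP-cryptate added; 1hr RT; 665/615 nm read.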
Chain of Beta-2 adrenergic receptor (Homo sapiens) (P07550 whole entry, looked up): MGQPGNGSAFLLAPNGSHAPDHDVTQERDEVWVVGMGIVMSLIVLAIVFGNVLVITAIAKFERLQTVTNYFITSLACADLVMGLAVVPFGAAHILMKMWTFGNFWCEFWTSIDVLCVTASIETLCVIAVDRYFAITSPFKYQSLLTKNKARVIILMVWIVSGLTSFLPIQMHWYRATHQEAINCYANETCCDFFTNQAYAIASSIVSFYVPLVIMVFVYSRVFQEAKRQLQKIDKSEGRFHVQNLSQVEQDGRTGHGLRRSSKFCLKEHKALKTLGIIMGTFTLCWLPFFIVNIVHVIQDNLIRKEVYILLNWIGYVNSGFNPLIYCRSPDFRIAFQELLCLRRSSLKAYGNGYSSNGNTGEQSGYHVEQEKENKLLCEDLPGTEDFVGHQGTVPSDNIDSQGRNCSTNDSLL

In test [15] the target is D(2) dopamine receptor (Homo sapiens) (UniProt P14416). In words: Dopamine D2 receptor (DRD2) small molecule agonists, cell-based qHTS assay (AID 1963594). Also: nearly all actives have a fitted effect of over 35% in size. In a few lines:
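HEK293 cells stably expressing human DRD2, pre-treated with PDE inhibitor Ro20-1724 (0.1 mM final) and compound 10 min at room temperature, then stimulated with NKH477 (200nM […]) for 30 min. cAMP read by HTRF (665/620 nm).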

For test [16] the target is unchanged. In words: Dopamine D2 receptor (DRD2) small molecule antagonists, cell-based qHTS assay (AID 1963595; active = well fitted inhibition curve with a large enough effect in the signal ratio in the repeat runs, with a control signal flat; the % refers to the signal ratio). In a few lines:
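HTRF cAMP read-out at 665 and 620 nm emission (340 nm excitation). Antagonist mode: compounds were tested against 12 nM quinpirole in DRD2-HEK293 cells, with 200 nM NKH477 raising cAMP and 0.1 mM Ro20-1724 blocking its breakdown.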

Test [17] in a line: p53 small molecule agonists, cell-based qHTS assay with human liver microsomes: qHTS cell viability counter screen (AID 1963579). Also: nearly all actives have a fitted effect of over 45% in size. The procedure, abridged:
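p53RE-bla cells, 4,000/well, dosed 5 hours after plating, with human liver microsomes (0.5 mg/mL final) plus NADPH (0.5 mg/mL final), 16 hours at 37 C. Viability read as CellTiter-Glo luminescence after 30 min at room temperature.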

Test [18] addresses 5-hydroxytryptamine receptor 2A (Homo sapiens) (UniProt P28223). In words: 5-hydroxytryptamine receptor 2A (HTR2A) small molecule antagonists, cell-based qHTS assay (AID 1963586). Also: nearly all actives have a fitted effect of over 45% in size. In a few lines: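 Antagonist-mode intracellular calcium assay: DOI (4 nM) added after 5 min compound pre-incubation at room temperature to dye-loaded HTR2A-CHO cells. Fluorescence followed for 3 min, sampled every second.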

Test [19] is described as follows: cAMP Responsive Elements (CRE) small molecule agonists, cell-based qHTS assay (AID 1963590). The procedure, abridged: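 A CRE-responsive beta-lactamase reporter in HEK 293T cells was used. Treatment ran 3 h at 37 C; detection used LiveBLAzer B/G FRET substrate for 2 h at room temperature.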
A short description of test [20]: cAMP Responsive Elements (CRE) small molecule antagonists, cell-based qHTS assay (AID 1963591; active = well fitted inhibition curve with a large enough effect in the signal ratio in the repeat runs, not every such curve was filed as active; the % refers to the signal ratio). The procedure, abridged: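 HEK293T cells carrying a CRE-driven beta-lactamase reporter receive compound and NKH477 (0.25 uM final) for 3 h. Fluorescence from LiveBLAzer B/G FRET substrate is read after 2 h at room temperature.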

Values without a mark were called inactive. Inconclusive results are not listed. The source made the active and inactive calls. Unless noted, calls follow the shape of the full dose curve.

Chain of D(2) dopamine receptor (Homo sapiens) (P14416 whole entry, looked up): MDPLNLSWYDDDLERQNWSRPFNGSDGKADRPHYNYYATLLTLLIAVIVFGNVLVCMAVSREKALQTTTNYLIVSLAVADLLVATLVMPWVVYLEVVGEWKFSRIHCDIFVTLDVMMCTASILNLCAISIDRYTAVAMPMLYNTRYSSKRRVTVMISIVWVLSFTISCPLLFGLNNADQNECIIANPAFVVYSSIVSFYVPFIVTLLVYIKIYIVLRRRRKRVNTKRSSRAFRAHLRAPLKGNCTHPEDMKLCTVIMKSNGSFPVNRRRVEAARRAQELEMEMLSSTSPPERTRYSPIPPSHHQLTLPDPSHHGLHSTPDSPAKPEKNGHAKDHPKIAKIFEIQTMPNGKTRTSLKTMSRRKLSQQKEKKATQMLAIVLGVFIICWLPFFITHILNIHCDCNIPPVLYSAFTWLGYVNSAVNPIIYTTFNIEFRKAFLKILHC
Chain of 5-hydroxytryptamine receptor 2A (Homo sapiens) (P28223 whole entry, looked up): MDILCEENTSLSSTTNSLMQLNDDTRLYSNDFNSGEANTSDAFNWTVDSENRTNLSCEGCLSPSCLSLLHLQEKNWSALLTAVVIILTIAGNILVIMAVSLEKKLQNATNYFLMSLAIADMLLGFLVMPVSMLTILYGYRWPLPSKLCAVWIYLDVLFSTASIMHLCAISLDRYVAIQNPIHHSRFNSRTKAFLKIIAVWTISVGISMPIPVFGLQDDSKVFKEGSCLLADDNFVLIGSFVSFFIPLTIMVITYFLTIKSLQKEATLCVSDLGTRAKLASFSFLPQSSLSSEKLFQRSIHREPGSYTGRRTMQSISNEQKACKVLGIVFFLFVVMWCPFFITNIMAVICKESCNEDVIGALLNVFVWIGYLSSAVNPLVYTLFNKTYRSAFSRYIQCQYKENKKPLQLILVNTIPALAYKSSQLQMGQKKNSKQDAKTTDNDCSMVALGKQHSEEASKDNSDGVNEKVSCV

For the molecule `COC(=O)N(C(=O)N1CO[C@@]2(C(=O)OC)Cc3cc(Cl)ccc3C2=N1)c1ccc(OC(F)(F)F)cc1`, the Potency result in test [1], in test [2], in test [3], in [4], in test [5] and in test [6] was “inactive” in each case. Also, the Potency entry in test [7], in [8], in test [9], in [10], in test [11] and in test [12] was “inactive” each time. Further, the Potency entry in test [13], in [14], in [15] and in test [16] was “inactive” throughout.

Consider `Clc1ccc(CCC(Cn2ccnc2)Sc2c(Cl)cccc2Cl)cc1` (stereo not given), for which the Potency in [1] was 29.8 µM (active); in [2] it was 13.3 µM (active). Moreover, the Potency entry in [3], in test [4], in test [5], in [6], in test [7] and in [17] was “inactive” throughout. In addition, the Potency entry in [8], in test [11], in test [12], in test [13], in [14] and in test [15] was “inactive” throughout.

Take `COC(=O)c1ccccc1S(=O)(=O)NC(=O)Nc1nc(C)nc(OC)n1`: the Potency entry in test [1], in [2], in test [3], in test [4], in test [5] and in test [6] was “inactive” each time. Besides, the Potency entry in [7], in test [17], in test [9], in test [10], in test [18] and in test [11] was “inactive” throughout. In addition, the Potency result in [12], in [19], in [14], in test [15] and in test [16] was “inactive” throughout.

For `O=C(O)c1cc[c]([Hg][Cl])cc1`, the Potency in [1] was 48.6 µM (active); in test [2], 21.7 µM (active). In addition, the Potency result in test [3], in test [4], in test [5], in test [6], in test [7] and in [8] was “inactive” throughout. Further, the Potency entry in [9], in test [10], in test [18], in test [11], in [12] and in test [13] was “inactive” in each case. For the same molecule, the Potency entry in [14] was “inactive”.

With `CS(=O)(=O)c1cc(C(F)(F)F)ccc1C(=O)c1cnoc1C1CC1`, the Potency result in test [1], in [2], in test [3], in [4], in [5] and in test [6] was “inactive” throughout. Besides, the Potency result in [7], in test [8], in test [9], in test [10], in [18] and in [11] was “inactive” throughout. Further, the Potency result in test [13], in [19], in test [20] and in [16] was “inactive” in each case.

In the case of `CC(C)[N+](=O)[O-]`, the Potency result in [1], in [2], in [3], in test [4], in [5] and in test [6] was “inactive” each time. In addition, the Potency result in [7], in [17], in test [8], in [11], in test [12] and in test [13] was “inactive” throughout. Moreover, the Potency entry in test [19], in test [20], in test [14] and in test [15] was “inactive” each time.

On to `O=[N+]([O-])c1cc(C(F)(F)F)c(Cl)c([N+](=O)[O-])c1Cl`, for which the Potency in test [1] is 24.3 µM (active); in test [2] it was 9.69 µM (active); in test [8] it was 36.3 µM (active); in [9], 16.2 µM (active). The Potency result in test [3], in test [4], in test [5], in [6], in [7] and in test [18] was “inactive” throughout. The Potency entry in test [11], in test [12], in test [13], in test [14], in test [15] and in test [16] was “inactive” throughout.

Values taken from PubChem BioAssay (Tox21).
